How the values were obtained:
Conditions in all cases: concentration: 1 μM, replicates: in singlicate; n = 1
NEK11 = system: NEK11
NEK1 = system: NEK1
NEK2 = system: NEK2
NEK3 = system: NEK3
NEK4 = system: NEK4
NEK5 = system: NEK5
NEK6 = system: NEK6
NEK7 = system: NEK7
NEK9 = system: NEK9
NIK = system: T1, NIK
T1 construct: gene MAP3K14
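Note: KINOMEscan kinase panel screen.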

SMILES	%Inh (NEK11)	%Inh (NEK1)	%Inh (NEK2)	%Inh (NEK3)	%Inh (NEK4)	%Inh (NEK5)	%Inh (NEK6)	%Inh (NEK7)	%Inh (NEK9)	%Inh (NIK)
CC(C)c1nc(-c2cccc(NS(=O)(=O)c3c(F)cccc3F)c2)c(-c2ccnc(Nc3ccc(N4CCOCC4)nc3)n2)s1.Cl [GSK1723980]	97.8%	0%	48%	0%	6%	0%	55%	76%	88%	95.4%
CSc1ccc(NC2=C(c3ccc(Cl)cc3)C(=O)NC2=O)cc1 [SB-317658]	28%	4%	0%	0%	0%	29%	33%	0%	1%	21%
CC(=O)Nc1cn2nc(Oc3cccc(NC(=O)c4cccc(C(F)(F)F)c4)c3)ccc2n1	0%	0%	0%	8%	0%	8%	3%	0%	0%	0%
Cc1ccccc1CC(=O)N1CCc2cc(-c3cn(C)c4ncnc(N)c34)ccc21 [GSK2603346]	58%	89%	97%	0%	29%	34%	0%	0%	0%	21%
Cc1cc(-c2c(-c3ccc(F)cc3)ncn2CCCN2CCOCC2)nc(N)n1 [SB-222517]	0%	33%	0%	25%	0%	0%	9%	0%	0%	12%
O=C(Nc1n[nH]c2nc(-c3ccccc3O)ccc12)C1CC1 [SB-711880]	0%	0%	0%	18%	0%	0%	0%	3%	6%	18%
CC(C)(C)c1ccc(C(=O)Nc2cn3cc(-n4ccnc4)ccc3n2)cc1	0%	0%	0%	35%	0%	13%	2%	0%	3%	0%
COc1cccc(C2=C(Nc3cccc(O)c3)C(=O)NC2=O)c1 [SB-390771]	0%	0%	0%	19%	2%	2%	0%	7%	15%	7%
Cc1ccc(NC(=O)c2cccc(N3CCCCC3)c2)cc1-c1ccc(C(=O)NCC2CC2)cc1 [GSK1917008]	0%	27%	16%	11%	23%	12%	0%	13%	35%	68%
COc1cccc2c(-c3ccncc3)c(-c3ccc(F)cc3)nn12 [GW468513]	0%	0%	0%	0%	4%	7%	0%	0%	0%	0%
O=C(Nc1n[nH]c2nc(-c3cccc(O)c3)ccc12)C1CC1 [SB-711805]	7%	4%	2%	19%	0%	0%	0%	0%	8%	8%
CCn1c(-c2nonc2N)nc2c(-c3ccccc3)ncc(OCCCN)c21.O=C(O)C(F)(F)F.O=C(O)C(F)(F)F [GSK260205]	1%	0%	1%	7%	21%	1%	0%	0%	0%	30%
O=C1NC(=O)C(c2ccccc2Cl)=C1Nc1cccc(Cl)c1 [SB-342409]	0%	5%	10%	56%	11%	7%	1%	16%	20%	0%
N#Cc1cnc2cc(-c3cnc(CNCCN4CCOCC4)s3)ccc2c1Nc1ccc(Oc2ccccc2)cc1 [GW664114]	25%	0%	82%	20%	1%	0%	0%	0%	17%	0%
COC(=O)Nc1nc2ccc(Oc3ccc(CC(=O)Nc4cc(C(F)(F)F)ccc4F)cc3)cc2[nH]1 [GW680903]	0%	0%	0%	6%	14%	13%	0%	0%	45%	25%
Nc1cccc(-c2ccc3c(N)n[nH]c3c2)c1 [GSK2193613]	17%	11%	11%	0%	0%	6%	0%	0%	8%	6%
Cn1cc(-c2ccc3c(c2)CCN3C(=O)Cc2cc(F)cc(F)c2F)c2c(N)ncnc21 [GSK2634140]	38%	7%	84%	0%	32%	8%	18%	0%	8%	26%
O=C(Nc1n[nH]c2nc(-c3ccccc3)ccc12)C1CC1 [SB-708999]	36%	0%	0%	2%	5%	49%	24%	0%	7%	18%
CN(c1ccc(NC(=O)N2CCN(CCCN3CCOCC3)CC2)cc1)c1ccnc(Nc2ccc(CS(C)(=O)=O)cc2)n1.Cl [GW830899]	0%	0%	14%	9%	0%	3%	14%	0%	0%	0%

SMILES	%Inh (NEK11)	%Inh (NEK1)	%Inh (NEK2)	%Inh (NEK3)	%Inh (NEK4)	%Inh (NEK5)	%Inh (NEK6)	%Inh (NEK7)	%Inh (NEK9)	%Inh (NIK)
Cl.N#CCc1ccc(Nc2nccc(Nc3ccc(Oc4ccccc4)cc3)n2)cc1 [GW639905]	0%	0%	5%	0%	16%	24%	0%	0%	0%	0%
COc1cc(Nc2nccc(N3CCC(NS(=O)(=O)c4ccc(NC(C)=O)cc4)CC3)n2)cc(OC)c1OC [GSK1379825]	0%	83%	1%	89%	3%	100%	62%	86%	45%	26%
COc1cccc(NC(=O)NCCNc2ccnc(Nc3ccc(F)cc3)n2)c1 [GSK1379879]	0%	0%	0%	9%	0%	11%	0%	0%	0%	27%
COC(=O)Nc1nc2cc(Oc3ccc(NC(=O)Nc4cccc(SC)c4)cc3)ccc2[nH]1.Cl [GW697999]	22%	0%	0%	4%	4%	11%	0%	0%	3%	0%
Cl.Cl.NCC(NC(=O)c1cc(-c2cccnc2)c(-c2ccnc3[nH]ccc23)s1)c1ccccc1 (stereo not shown) [GSK1323434]	15%	13%	1%	18%	24%	13%	4%	0%	11%	35%
Fc1cc(Cl)ccc1Nc1ccnc2cc(-c3ccc(CN4CCOCC4)o3)ccc12 [GW560109]	0%	0%	13%	0%	15%	1%	0%	3%	0%	4%
COc1ccc(NC(=O)c2ccoc2)cc1-c1ccc(C(=O)NCC2CC2)cc1 [GW810437]	0%	0%	0%	37%	0%	0%	0%	0%	7%	40%
Cl.Cl.NC(CNC(=O)c1cc(Br)c(-c2ccnc3[nH]ccc23)s1)c1ccccc1 (stereo not shown) [GSK1322949]	0%	54%	0%	5%	0%	16%	0%	0%	23%	11%
CN(c1ccc(NC(=O)Nc2cccc(Cl)c2)cc1)c1ccnc(N)n1.Cl [GW830707]	28%	0%	16%	0%	0%	7%	14%	0%	3%	9%
COc1cc(Nc2ccnc3cc(-c4ccncc4)ccc23)cc(OC)c1OC.Cl [GW494610]	8%	0%	0%	0%	0%	5%	1%	0%	4%	0%
Cc1cccc(Nc2nc(NCCN)ncc2C(N)=O)c1 [GSK1292139]	3%	0%	0%	31%	29%	47%	0%	0%	18%	0%
O=C(Nc1c(F)cccc1F)c1cc(C(=O)c2ccccc2F)c[nH]1 [GSK1326180]	16%	0%	0%	0%	0%	0%	0%	0%	5%	0%
Cc1nn2c(=O)cc(N3CCO[C@H](C)C3)nc2n1Cc1cccc(Cl)c1Cl [GSK2373693]	0%	0%	18%	0%	0%	75%	0%	0%	0%	21%
Cn1cc(-c2cnc(N)c3c(-c4ccc5c(c4)CCN5C(=O)Cc4ccccc4)csc23)cn1 [GSK2593074]	47%	0%	28%	1%	0%	5%	0%	0%	0%	0%
NCCC(NC(=O)c1cc(Br)c(-c2ccnc3[nH]ccc23)s1)c1ccccc1.O=C(O)C(F)(F)F.O=C(O)C(F)(F)F (stereo not shown) [GSK1307810]	30%	71%	19%	0%	0%	96.3%	3%	0%	4%	49%
c1ccc(Oc2ccc(Nc3ccnc4cc(-c5ccc(CN6CCCCC6)o5)ccc34)cc2)nc1 [GW567143]	0%	0%	0%	0%	25%	0%	0%	0%	2%	6%
O=C(O)C(F)(F)F.O=c1[nH]ccc2nc(N[C@@H]3CCNC3)nc(Nc3ccc4c(c3)S(=O)(=O)CC4)c12 [GSK2181306]	0%	6%	46%	8%	16%	0%	3%	5%	19%	77%
Cc1cccc(Nc2nc(N[C@H]3CCCC[C@H]3N)ncc2C(N)=O)c1.Cl [GSK986310]	0%	2%	15%	19%	24%	13%	10%	8%	25%	23%
